Experimental data as given in PubChem BioAssay (EPA / NIEHS).
Records with an inconclusive call do not appear. Calls of active or inactive are those of the source. Rule for the calls, unless noted: active = hit-call score of the fitted dose curve at least 0.9, where 1 is the maximum; inactive = score below 0.9.

Assays:
[1] = ACEA_ER_80hr: ACEA Biosciences xCELLigence Real-Time Cell Analysis on Estrogen Receptor Agonism for Proliferation (AID 2282667; active = hit-call score of the fitted dose curve at least 0.9, where 1 is the maximum); conditions: T47D proliferation, impedance (xCELLigence), 80 h
Summary of the method: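 T-47D cells monitored by electrical impedance (xCELLigence) with compound present throughout; 80 h timepoint, positive-direction fitting versus DMSO. Eight-point 1:4 dilutions from 100 uM final, duplicate plates.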

[2] = APR_HepG2_CellCycleArrest_24hr: Apredica 24-hour HepG2 Assay for Cell Cycle Arrest (AID 2282905); conditions: imaging, actives raise or lower the signal;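 note: cell cycle arrest scored as ratio of 2N to 4N nuclear DNA content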
Summary of the method: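 Readout: Hoechst 33342 nuclear DNA content by high-content fluorescent imaging, six images/well, 20x. Human HepG2 liver cells, 24 hr compound exposure, 0.39–200 uM, final DMSO 0.5% v/v. Gain or loss fitted relative to DMSO baseline.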

[3] = APR_HepG2_NuclearSize_24hr: Apredica 24-hour HepG2 Assay for Nuclear Size (AID 2282907); conditions: high-content imaging, actives raise or lower the signal
Summary of the method: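 Read-out: nuclear diameter from Hoechst 33342 (2 ug/mL) imaging of fixed HepG2 cells, 20x, six fields/well. Compounds ran at 0.39–200 uM for 24 hr, 0.5% DMSO final. Gain or loss was fitted bidirectionally relative to the DMSO baseline.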

[4] = APR_HepG2_CellLoss_24hr: Apredica 24-hour HepG2 Assay for Cell Loss (AID 2282908); conditions: high-content imaging;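 for AC50: fit in both directions so a hit may be cell loss or gain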
Summary of the method: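 Read-out: Hoechst 33342-stained nuclei counted by automated fluorescence imaging after formaldehyde fixation and Triton permeabilization. Ten concentrations, 0.39 to 200 uM, duplicate wells, 0.5% DMSO final. Gain or loss of signal fitted relative to DMSO baseline.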

[5] = APR_HepG2_MicrotubuleCSK_24hr: Apredica 24-hour HepG2 Assay for Microtubule CSK Stabilty (AID 2282909); conditions: HepG2 microtubule cytoskeleton imaging, actives raise or lower the signal
Summary of the method: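 Read-out: alpha-tubulin immunofluorescence intensity by automated high-content imaging of fixed HepG2 cells after 24 h compound treatment. Ten concentrations, 0.39 to 200 uM, in duplicate; DMSO 0.5% v/v. Taxol positive control; DMSO-normalized bidirectional curve fitting.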

[6] = APR_HepG2_MitoticArrest_24hr: Apredica 24-hour HepG2 Assay for Mitotic Arrest (AID 2282910); conditions: high-content imaging, actives raise or lower the signal
Summary of the method: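 Treatment lasted 24 hr in the human HepG2 line at 0.39–200 uM, solvent held at 0.5% DMSO. Fixed cells were stained with Hoechst 33342 and anti-phospho-histone H3, imaged at 20x, and analysed by gain- or loss-of-signal fitting against DMSO.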

[7] = APR_HepG2_MitoMembPot_24hr: Apredica 24-hour HepG2 Assay for Mitochondrial Membrane Potential (AID 2282911); conditions: imaging, actives raise or lower the signal
Summary of the method: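 HepG2 cells exposed 24 h to 0.39–200 uM compounds in duplicate, 0.5% v/v DMSO final. MitoTracker Red CMXRos 250 nM loaded 30 min before formaldehyde fixation; high-content imaging at 20x, bidirectional fit versus DMSO.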

[8] = APR_HepG2_MitoMass_24hr: Apredica 24-hour HepG2 Assay for Mitochondrial Mass (AID 2282912); conditions: high-content imaging, actives raise or lower the signal
Summary of the method: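 HepG2, 24 hr dosing, 10 concentrations 0.39–200 uM in duplicate, DMSO 0.5% final. MitoTracker Red CMXRos 250 nM, 30 min pre-fix; 3.7% formaldehyde fix. Imaging-based fluorescence intensity; gain/loss fit vs DMSO baseline.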

[9] = APR_HepG2_p53Act_24hr: Apredica 24-hour HepG2 Assay for p53 Activation (AID 2282913); conditions: high-content imaging, actives raise or lower the signal;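 note: p53 protein immunofluorescence averaged per cell in HepG2 with Hoechst nuclei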
Summary of the method: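 HepG2 cells exposed 24 h to compounds at 0.39–200 uM in duplicate, 0.5% v/v DMSO final; fixed, permeabilized, stained with anti-p53 antibody and Hoechst 33342; fluorescence imaging; bidirectional curve fit versus DMSO.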

[10] = APR_HepG2_CellCycleArrest_72hr: Apredica 72-hour HepG2 Assay for Cell Cycle Arrest (AID 2282914); conditions: high-content imaging, actives raise or lower the signal
Summary of the method: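 HepG2 cells exposed 72 h in duplicate to 0.39–200 uM compound, 0.5% DMSO final. Formaldehyde-fixed, Hoechst 33342-stained nuclei imaged at 20x, six fields per well; DNA content per valid cell quantified by cell-cycle image analysis, bidirectional fit versus DMSO.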

[11] = APR_HepG2_CellLoss_72hr: Apredica 72-hour HepG2 Assay for Cell Loss (AID 2282915); conditions: high-content imaging
Summary of the method: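 HepG2 cells were exposed for 72 hr to compounds at 0.39–200 uM (ten concentrations, duplicate) in 0.5% v/v final DMSO. Nuclei were stained with Hoechst 33342 after 3.7% formaldehyde fixation, imaged at 20x, and counted; fits bidirectional versus DMSO.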

[12] = APR_HepG2_P-H2AX_72hr: Apredica 72-hour HepG2 Assay for H2AX Phosphorylation (AID 2282916); conditions: imaging, actives raise or lower the signal;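 note: phospho-histone H2A.x immunostain intensity per cell marking DNA damage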
Summary of the method: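 Readout: phospho-H2A.x immunofluorescence (FITC secondary) plus Hoechst nuclear stain, high-content imaging at 20x, six fields/well. HepG2, 72 hr compound exposure, 0.39–200 uM, final DMSO 0.5% v/v. Gain or loss fitted relative to DMSO baseline.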

[13] = APR_HepG2_MitoMembPot_72hr: Apredica 72-hour HepG2 Assay for Mitochondrial Membrane Potential (AID 2282917); conditions: imaging, actives raise or lower the signal
Summary of the method: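 HepG2 cells exposed 72 h to compounds at 0.39–200 uM (0.5% v/v DMSO, duplicates); MitoTracker Red CMXRos 250 nM loaded 30 min before 3.7% formaldehyde fixation, imaged by HCS fluorescence. Bidirectional fit versus DMSO.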

[14] = APR_HepG2_MitoticArrest_72hr: Apredica 72-hour HepG2 Assay for Mitotic Arrest (AID 2282918); conditions: high-content imaging, actives raise or lower the signal
Summary of the method: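 HepG2 cells treated 72 h at 0.39–200 uM, 0.5% DMSO final; formaldehyde-fixed, stained with Hoechst 33342 and phospho-histone H3 antibody, imaged by high-content fluorescence; bidirectional fit versus DMSO.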

[15] = APR_HepG2_MicrotubuleCSK_72hr: Apredica 72-hour HepG2 Assay for Microtubule CSK Stabilty (AID 2282919); conditions: HepG2 microtubule cytoskeleton, high-content imaging, actives raise or lower the signal
Summary of the method: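 Ten-point dosing (0.39–200 uM, 0.5% DMSO) of HepG2 for 72 hr, with taxol as the cytoskeletal positive control. The cells were formaldehyde-fixed and then stained with alpha-tubulin/Cy5 and Hoechst. Imaging at 20x used a −2 um Z offset for tubulin.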

[16] = APR_HepG2_P-H2AX_24hr: Apredica 24-hour HepG2 Assay for H2AX Phosphorylation (AID 2282920); conditions: high-content imaging, actives raise or lower the signal
Summary of the method: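 HepG2 cells dosed 24 h at 0.39–200 uM (10 points, duplicate, 0.5% DMSO final). Formaldehyde-fixed and permeabilized, then immunostained for phospho-H2A.x with Hoechst. Fluorescence quantified by high-content imaging, fitted bidirectionally versus DMSO.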

[17] = APR_HepG2_StressKinase_72hr: Apredica 72-hour HepG2 Assay for Stress Kinase (AID 2282921); conditions: HepG2 stress kinase (phospho-c-Jun) imaging, actives raise or lower the signal
Summary of the method: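 Phospho-c-Jun immunofluorescence measured by high-content imaging at 20x, six fields per well; bidirectional curve fitting against DMSO as baseline. Dosing: 0.39–200 uM, 72 h, 0.5% DMSO final.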

[18] = APR_HepG2_StressKinase_24hr: Apredica 24-hour HepG2 Assay for Stress Kinase (AID 2282922); conditions: HepG2 stress kinase (phospho-c-Jun) imaging, actives raise or lower the signal
Summary of the method: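 After 24 hr compound treatment (up to 200 uM, final DMSO 0.5% v/v), HepG2 cells are fixed and multiplex-labeled; phospho-c-Jun intensity is captured by high-content fluorescence imaging and analyzed relative to DMSO.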

[19] = APR_HepG2_p53Act_72hr: Apredica 72-hour HepG2 Assay for p53 Activation (AID 2282923); conditions: high-content imaging, actives raise or lower the signal;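 note: average cellular p53 protein immunofluorescence intensity in HepG2 cells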
Summary of the method: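 Readout: p53 immunofluorescence quantified by automated high-content imaging at 20x, six fields per well, nuclei located via Hoechst. Dosing ran 72 hr over ten concentrations from 0.39 to 200 uM; bidirectional curve fitting against DMSO baseline.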

[20] = APR_HepG2_MitoMass_72hr: Apredica 72-hour HepG2 Assay for Mitochondrial Mass (AID 2282924); conditions: high-content imaging, actives raise or lower the signal;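 note: MitoTracker Red CMXRos stain intensity per cell imaged as mitochondrial mass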
Summary of the method: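 Steps: treat HepG2 72 hr (0.39–200 uM, duplicate wells); load MitoTracker Red CMXRos, 250 nM, 30 min; fix with 3.7% formaldehyde, permeabilise with 0.5% Triton X-100; capture images, nuclei via Hoechst 33342; fit bidirectionally against DMSO.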

Measured: AC50

CC(C)(C)c1cc(C(C)(C)C)c(O)c(C(C)(C)C)c1
active: [1] 10.6 µM | [11] 39.1 µM | [19] 0.357 µM
inactive: all other assays above

CCCCCCCCCCCCN1CCCC1=O
inactive: [1] | [5] | [7] | [9] | [13] | [18]
active: [2] 53.5 µM | [3] 75.3 µM | [4] 47.4 µM | [6] 68.7 µM | [8] 51 µM | [10] 42.6 µM | [11] 72.4 µM | [12] 58.6 µM | [14] 62.4 µM | [15] 53.3 µM | [16] 67.2 µM | [17] 67.5 µM | [19] 61.3 µM | [20] 109 µM

CC(=O)NC1(c2cccc(F)c2)CCN(CC[C@@]2(c3ccc(Cl)c(Cl)c3)CN(c3ccccc3)C(=O)CO2)CC1
active: [2] 26.3 µM | [4] 36.3 µM | [5] 146 µM | [6] 31.6 µM | [7] 90.2 µM | [8] 151 µM | [9] 21.6 µM | [10] 18.7 µM | [11] 21.3 µM | [12] 21.8 µM | [14] 14.8 µM | [15] 37.7 µM | [16] 39.3 µM | [17] 24 µM | [19] 18.7 µM
inactive: [1] | [3] | [13] | [18] | [20]

CC(O)CO (stereo not given)
inactive: all assays above

O=[N+]([O-])c1ccc(O)cc1
inactive: all assays above

O=C(/C=C/c1ccc(O)cc1)CC(=O)/C=C/c1ccc(O)cc1
active: [3] 68.6 µM | [6] 24.6 µM | [8] 61 µM | [12] 32.1 µM | [17] 27.1 µM | [18] 100 µM | [20] 46.3 µM
inactive: all other assays above

O=C(OCCOCCOC(=O)c1ccccc1)c1ccccc1
inactive: all assays above

O=C(O)Cc1cc(I)c(Oc2cc(I)c(O)c(I)c2)c(I)c1
active: [2] 109 µM | [9] 72.2 µM | [10] 72.5 µM
inactive: all other assays above

CCCCC(CC)COC(=O)CCCCC(=O)OCC(CC)CCCC (stereo not given)
inactive: all assays above

c1ccc2c(c1)Cc1ccccc1-2
inactive: all assays above

N#C[C@@H]1CC(F)(F)CN1C(=O)CNC1CC2CCC(C1)N2c1ncccn1 (stereo not given in full)
active: [1] 4 µM
inactive: all other assays above
